# Measurements: PMC7862700, “An all-to-all approach to the identification of sequence-specific readers for epigenetic DNA modifications on cytosine”
# Tests used:
# Test in all cases: DAPPL (digital affinity profiling via proximity ligation, sequencing); 10 mM Tris-HCl pH 7.5, 50 mM NaCl, 1 mM DTT, 4% glycerol, room temperature, 30 min; GST-TFs on glutathione beads, 16-mer random dsDNA library, 0.1% formaldehyde crosslink after washing; high values mean tight binding
# FLI1 = biological target: T1, FLI1 (Homo sapiens, UniProt Q01543 1-452); conditions: protein: recombinant; tags: N-terminal GST; dsDNA, one strand shown
# T1 sequence: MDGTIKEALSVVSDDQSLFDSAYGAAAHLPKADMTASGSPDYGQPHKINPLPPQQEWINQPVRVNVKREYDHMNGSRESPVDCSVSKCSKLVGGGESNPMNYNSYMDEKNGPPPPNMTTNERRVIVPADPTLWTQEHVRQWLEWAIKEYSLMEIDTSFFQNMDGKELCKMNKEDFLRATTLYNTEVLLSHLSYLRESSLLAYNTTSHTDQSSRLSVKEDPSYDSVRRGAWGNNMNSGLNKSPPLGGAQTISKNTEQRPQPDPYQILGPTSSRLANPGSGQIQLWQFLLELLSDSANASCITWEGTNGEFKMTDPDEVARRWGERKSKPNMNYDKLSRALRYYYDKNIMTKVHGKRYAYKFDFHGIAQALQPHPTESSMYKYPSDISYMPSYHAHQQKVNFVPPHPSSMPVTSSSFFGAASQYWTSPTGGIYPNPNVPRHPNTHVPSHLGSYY
# How it was run: (§1)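 After expression in yeast as GST fusions, human transcription factors were bound to glutathione beads, DNA-barcoded and mixed with a tag-only sample. The pools were incubated with 200 nmole of a 16-mer random double-stranded DNA library in Tris/NaCl/DTT/glycerol buffer (30 min, room temperature), washed and crosslinked with 0.1% formaldehyde. Proximity ligation with BsaI/T4 ligase ran for 1 h at 37 °C, before PCR amplification and sequencing on an Illumina NextSeq500. Binding signal is a hexamer's read frequency for a factor divided by its frequency for the tag-only sample.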
# ELK1 = biological target: T2, ELK1 (Homo sapiens, UniProt P19419 1-428); conditions: protein: recombinant; tags: N-terminal GST; dsDNA, one strand shown
# T2 sequence: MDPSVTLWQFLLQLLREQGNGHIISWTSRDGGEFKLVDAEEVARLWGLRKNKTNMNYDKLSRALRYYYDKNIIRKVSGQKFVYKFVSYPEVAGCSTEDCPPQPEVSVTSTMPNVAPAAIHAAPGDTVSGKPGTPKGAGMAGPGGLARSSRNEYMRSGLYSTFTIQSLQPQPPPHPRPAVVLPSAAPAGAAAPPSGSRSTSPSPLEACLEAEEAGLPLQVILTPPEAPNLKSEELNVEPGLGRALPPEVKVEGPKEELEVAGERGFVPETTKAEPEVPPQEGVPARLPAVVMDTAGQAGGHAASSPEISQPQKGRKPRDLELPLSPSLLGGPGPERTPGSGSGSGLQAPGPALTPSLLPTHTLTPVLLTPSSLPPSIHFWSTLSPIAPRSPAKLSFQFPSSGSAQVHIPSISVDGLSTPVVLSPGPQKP
# How it was run: as §1
# GABPA = biological target: T3, GABPA (Homo sapiens, UniProt Q06546 1-454); conditions: protein: recombinant; tags: N-terminal GST; dsDNA, one strand shown
# T3 sequence: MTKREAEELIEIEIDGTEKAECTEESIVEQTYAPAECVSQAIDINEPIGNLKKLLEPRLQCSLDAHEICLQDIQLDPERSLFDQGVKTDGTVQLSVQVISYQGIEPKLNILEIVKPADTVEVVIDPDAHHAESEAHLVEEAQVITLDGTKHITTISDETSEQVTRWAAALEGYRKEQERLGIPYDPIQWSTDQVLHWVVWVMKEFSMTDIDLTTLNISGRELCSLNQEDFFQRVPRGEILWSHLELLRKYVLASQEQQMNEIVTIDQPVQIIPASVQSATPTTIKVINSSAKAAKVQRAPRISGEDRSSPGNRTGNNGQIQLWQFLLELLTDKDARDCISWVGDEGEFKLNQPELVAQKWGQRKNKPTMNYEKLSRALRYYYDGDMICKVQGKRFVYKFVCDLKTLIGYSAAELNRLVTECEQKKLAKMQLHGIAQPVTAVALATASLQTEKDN
# How it was run: as §1
# ERG = biological target: T4, ERG (Homo sapiens, UniProt P11308 1-479); conditions: protein: recombinant; tags: N-terminal GST; dsDNA, one strand shown
# T4 sequence: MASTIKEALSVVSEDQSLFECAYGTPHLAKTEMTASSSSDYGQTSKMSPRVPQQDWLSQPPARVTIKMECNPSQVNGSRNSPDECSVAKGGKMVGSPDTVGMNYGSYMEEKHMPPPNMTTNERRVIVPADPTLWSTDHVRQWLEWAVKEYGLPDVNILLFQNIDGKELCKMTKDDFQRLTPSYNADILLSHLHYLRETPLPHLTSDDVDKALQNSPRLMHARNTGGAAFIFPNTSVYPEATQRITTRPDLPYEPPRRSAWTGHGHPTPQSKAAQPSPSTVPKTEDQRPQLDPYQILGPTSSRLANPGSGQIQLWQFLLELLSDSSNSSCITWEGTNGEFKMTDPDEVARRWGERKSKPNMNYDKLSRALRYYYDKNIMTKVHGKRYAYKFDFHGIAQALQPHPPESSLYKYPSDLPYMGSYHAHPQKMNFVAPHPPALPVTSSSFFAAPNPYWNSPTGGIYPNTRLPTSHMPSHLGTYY
# How it was run: as §1
# ELF1 = ELF1 (Homo sapiens, UniProt P32519 1-619); conditions: protein: recombinant; tags: N-terminal GST; dsDNA, one strand shown
# How it was run: as §1
# SPI1 = SPI1 (Homo sapiens, UniProt P17947 1-270); conditions: protein: recombinant; tags: N-terminal GST; dsDNA, one strand shown
# How it was run: as §1
# SPIB = SPIB (Homo sapiens, UniProt Q01892 1-262); conditions: protein: recombinant; tags: N-terminal GST; dsDNA, one strand shown
# How it was run: as §1
# ELK3 = biological target: T5, ELK3 (Homo sapiens, UniProt P41970 1-407); conditions: protein: recombinant; tags: N-terminal GST; dsDNA, one strand shown
# T5 sequence: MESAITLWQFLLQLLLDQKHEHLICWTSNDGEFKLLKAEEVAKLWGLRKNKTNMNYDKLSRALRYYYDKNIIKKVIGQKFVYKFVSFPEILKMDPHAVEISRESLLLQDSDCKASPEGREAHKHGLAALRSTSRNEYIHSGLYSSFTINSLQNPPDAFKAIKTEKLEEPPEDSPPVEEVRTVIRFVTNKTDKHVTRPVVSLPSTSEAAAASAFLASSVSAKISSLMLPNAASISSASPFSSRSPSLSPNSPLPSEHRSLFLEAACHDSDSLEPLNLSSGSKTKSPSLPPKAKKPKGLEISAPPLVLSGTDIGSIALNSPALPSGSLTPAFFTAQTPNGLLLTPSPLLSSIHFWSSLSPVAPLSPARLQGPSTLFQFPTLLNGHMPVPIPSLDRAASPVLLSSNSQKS
# How it was run: as §1
# FEV = biological target: T6, FEV (Homo sapiens, UniProt Q99581 1-238); conditions: protein: recombinant; tags: N-terminal GST; dsDNA, one strand shown
# T6 sequence: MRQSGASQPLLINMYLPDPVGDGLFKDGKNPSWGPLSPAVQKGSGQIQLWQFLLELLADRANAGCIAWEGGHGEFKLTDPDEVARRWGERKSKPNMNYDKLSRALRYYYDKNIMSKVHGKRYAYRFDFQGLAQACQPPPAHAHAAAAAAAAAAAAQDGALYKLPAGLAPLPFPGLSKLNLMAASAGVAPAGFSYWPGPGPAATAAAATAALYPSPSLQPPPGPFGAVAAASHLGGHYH
# How it was run: as §1
# ETV5 = ETV5 (Homo sapiens, UniProt P41161 1-510); conditions: protein: recombinant; tags: N-terminal GST; dsDNA, one strand shown
# How it was run: as §1
# HSF1 = HSF1 (Homo sapiens, UniProt Q00613 1-529); conditions: protein: recombinant; tags: N-terminal GST; chain copies: 3; dsDNA, one strand shown
# How it was run: as §1
# SPIC = biological target: T7, SPIC (Homo sapiens, UniProt Q8N5J4 1-248); conditions: protein: recombinant; tags: N-terminal GST; dsDNA, one strand shown
# T7 sequence: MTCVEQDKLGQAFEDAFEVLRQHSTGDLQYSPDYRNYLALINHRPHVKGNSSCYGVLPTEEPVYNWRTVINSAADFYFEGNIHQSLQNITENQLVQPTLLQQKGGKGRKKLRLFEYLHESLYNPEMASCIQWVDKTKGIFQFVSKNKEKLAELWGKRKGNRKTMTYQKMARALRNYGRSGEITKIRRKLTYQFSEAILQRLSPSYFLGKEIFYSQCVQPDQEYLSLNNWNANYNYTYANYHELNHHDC
# How it was run: as §1
# ELF4 = ELF4 (Homo sapiens, UniProt Q99607 1-663); conditions: protein: recombinant; tags: N-terminal GST; dsDNA, one strand shown
# How it was run: as §1
# ELK4 = biological target: T8, ELK4 (Homo sapiens, UniProt P28324-2 1-405); conditions: protein: recombinant; tags: N-terminal GST; dsDNA, one strand shown
# T8 sequence: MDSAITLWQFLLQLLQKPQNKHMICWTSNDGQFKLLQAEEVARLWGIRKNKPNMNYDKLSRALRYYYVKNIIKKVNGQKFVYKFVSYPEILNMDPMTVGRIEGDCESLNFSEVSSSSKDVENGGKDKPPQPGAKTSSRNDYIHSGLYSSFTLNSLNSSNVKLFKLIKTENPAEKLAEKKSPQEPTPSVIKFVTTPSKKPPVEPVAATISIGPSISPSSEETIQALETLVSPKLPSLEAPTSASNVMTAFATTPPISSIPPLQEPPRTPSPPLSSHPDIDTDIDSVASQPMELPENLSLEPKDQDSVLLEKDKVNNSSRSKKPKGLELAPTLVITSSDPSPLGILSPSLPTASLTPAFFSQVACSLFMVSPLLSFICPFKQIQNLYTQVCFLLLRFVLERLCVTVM
# How it was run: as §1
# ELF3 = biological target: T9, ELF3 (Homo sapiens, UniProt P78545 1-371); conditions: protein: recombinant; tags: N-terminal GST; dsDNA, one strand shown
# T9 sequence: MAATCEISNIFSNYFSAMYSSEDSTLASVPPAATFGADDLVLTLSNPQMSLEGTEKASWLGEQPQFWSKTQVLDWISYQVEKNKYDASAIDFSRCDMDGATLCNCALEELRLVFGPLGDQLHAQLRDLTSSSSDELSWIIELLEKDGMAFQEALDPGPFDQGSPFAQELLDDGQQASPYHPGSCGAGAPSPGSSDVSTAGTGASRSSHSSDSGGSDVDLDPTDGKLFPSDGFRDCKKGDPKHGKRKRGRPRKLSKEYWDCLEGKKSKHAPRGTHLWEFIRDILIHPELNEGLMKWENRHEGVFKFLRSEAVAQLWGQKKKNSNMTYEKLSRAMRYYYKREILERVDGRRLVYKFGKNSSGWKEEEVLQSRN
# How it was run: as §1
# CRX = CRX (Homo sapiens, UniProt O43186 1-299); conditions: protein: recombinant; tags: N-terminal GST; dsDNA, one strand shown
# How it was run: as §1
# ETV1 = ETV1 (Homo sapiens, UniProt P50549 1-477); conditions: protein: recombinant; tags: N-terminal GST; dsDNA, one strand shown
# How it was run: as §1
# Chain of CRX (O43186 whole entry): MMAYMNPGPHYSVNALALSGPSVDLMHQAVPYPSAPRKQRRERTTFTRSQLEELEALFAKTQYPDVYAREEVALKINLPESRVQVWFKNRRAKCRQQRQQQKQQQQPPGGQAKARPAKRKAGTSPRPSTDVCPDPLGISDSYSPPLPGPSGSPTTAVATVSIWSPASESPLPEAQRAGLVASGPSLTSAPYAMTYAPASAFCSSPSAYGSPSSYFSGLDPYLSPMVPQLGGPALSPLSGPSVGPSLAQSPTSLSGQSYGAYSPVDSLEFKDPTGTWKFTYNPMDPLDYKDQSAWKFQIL
# Chain of ETV1 (P50549 whole entry): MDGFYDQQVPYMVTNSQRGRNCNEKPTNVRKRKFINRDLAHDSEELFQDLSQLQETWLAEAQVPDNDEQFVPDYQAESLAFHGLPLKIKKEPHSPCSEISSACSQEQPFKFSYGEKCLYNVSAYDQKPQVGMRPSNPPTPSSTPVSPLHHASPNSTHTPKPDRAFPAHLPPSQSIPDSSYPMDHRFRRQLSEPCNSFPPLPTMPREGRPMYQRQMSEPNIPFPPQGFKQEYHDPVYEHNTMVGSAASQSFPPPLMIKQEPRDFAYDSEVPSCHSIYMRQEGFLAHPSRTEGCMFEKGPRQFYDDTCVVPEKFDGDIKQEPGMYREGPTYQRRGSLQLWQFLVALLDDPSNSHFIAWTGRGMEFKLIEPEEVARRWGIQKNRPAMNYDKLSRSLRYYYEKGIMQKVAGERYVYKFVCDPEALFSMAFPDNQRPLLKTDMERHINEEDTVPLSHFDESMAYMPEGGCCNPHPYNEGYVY
# Chain of HSF1 (Q00613 whole entry): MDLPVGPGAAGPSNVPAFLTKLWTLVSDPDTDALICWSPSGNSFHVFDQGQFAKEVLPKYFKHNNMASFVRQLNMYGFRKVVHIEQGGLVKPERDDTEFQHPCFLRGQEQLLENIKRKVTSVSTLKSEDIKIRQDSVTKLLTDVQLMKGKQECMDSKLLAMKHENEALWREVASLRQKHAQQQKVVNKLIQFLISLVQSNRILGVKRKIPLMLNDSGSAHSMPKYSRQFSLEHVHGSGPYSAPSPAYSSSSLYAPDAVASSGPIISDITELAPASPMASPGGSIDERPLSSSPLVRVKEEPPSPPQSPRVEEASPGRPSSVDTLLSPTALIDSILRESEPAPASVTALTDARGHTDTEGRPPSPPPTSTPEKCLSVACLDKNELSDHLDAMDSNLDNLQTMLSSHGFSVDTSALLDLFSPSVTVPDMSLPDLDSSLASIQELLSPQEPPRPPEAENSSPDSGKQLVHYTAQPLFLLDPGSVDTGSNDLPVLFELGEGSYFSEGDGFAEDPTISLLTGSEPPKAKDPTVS
# Chain of SPIB (Q01892 whole entry): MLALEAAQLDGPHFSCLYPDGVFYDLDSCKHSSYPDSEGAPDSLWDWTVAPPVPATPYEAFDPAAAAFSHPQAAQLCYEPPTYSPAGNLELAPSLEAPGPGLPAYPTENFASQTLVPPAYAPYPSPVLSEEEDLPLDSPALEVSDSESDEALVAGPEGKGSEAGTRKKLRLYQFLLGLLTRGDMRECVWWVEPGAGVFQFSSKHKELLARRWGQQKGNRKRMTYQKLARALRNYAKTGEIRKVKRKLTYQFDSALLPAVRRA
# Chain of ELF4 (Q99607 whole entry): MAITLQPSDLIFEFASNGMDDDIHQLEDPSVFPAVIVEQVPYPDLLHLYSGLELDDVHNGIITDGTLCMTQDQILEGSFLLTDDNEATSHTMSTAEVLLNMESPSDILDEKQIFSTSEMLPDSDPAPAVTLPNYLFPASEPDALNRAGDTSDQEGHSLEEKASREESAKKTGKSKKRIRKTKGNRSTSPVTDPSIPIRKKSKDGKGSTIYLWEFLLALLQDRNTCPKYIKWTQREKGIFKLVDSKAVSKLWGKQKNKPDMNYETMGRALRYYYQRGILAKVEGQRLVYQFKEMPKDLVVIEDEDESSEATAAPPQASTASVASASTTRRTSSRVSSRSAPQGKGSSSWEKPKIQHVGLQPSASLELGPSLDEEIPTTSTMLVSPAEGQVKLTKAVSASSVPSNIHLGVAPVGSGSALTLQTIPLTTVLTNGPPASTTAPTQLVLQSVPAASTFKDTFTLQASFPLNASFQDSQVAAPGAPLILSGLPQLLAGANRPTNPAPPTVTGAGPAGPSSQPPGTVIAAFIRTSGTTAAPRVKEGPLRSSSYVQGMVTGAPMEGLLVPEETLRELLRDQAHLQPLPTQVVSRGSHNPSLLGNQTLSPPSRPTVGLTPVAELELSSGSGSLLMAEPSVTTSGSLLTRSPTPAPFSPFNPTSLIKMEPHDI
# Chain of ELF1 (P32519 whole entry): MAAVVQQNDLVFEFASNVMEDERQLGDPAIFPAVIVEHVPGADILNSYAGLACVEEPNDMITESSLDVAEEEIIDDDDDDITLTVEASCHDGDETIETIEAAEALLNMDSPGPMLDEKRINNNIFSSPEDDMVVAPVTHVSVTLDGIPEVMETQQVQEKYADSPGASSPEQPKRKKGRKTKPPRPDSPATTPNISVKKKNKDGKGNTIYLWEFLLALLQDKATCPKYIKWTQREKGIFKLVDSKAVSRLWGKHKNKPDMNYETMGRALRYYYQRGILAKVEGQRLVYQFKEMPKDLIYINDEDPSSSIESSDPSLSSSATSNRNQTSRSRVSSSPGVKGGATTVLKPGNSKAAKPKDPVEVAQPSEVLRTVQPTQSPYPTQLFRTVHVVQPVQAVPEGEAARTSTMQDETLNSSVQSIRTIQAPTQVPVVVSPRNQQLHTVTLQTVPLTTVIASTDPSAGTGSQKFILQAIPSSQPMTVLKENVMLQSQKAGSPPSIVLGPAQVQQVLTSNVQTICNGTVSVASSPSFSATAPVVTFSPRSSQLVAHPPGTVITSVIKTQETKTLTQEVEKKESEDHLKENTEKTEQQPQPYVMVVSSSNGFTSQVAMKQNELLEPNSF
# Chain of ETV5 (P41161 whole entry): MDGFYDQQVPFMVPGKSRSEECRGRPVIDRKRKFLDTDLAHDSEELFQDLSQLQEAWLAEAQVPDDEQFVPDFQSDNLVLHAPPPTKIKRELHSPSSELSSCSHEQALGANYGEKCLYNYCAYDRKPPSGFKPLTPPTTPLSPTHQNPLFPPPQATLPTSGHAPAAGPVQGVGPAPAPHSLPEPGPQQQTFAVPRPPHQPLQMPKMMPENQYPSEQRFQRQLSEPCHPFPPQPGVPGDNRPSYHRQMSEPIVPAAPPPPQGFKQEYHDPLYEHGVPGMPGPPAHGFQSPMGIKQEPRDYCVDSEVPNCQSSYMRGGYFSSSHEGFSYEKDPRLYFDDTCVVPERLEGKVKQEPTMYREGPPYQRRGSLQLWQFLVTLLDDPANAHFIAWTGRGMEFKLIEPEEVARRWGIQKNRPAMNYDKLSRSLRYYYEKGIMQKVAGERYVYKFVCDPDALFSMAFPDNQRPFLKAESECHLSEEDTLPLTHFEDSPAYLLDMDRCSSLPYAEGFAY
sequence,measurement,setting,value
GCTTTT,binding signal,FLI1,"1.06 fold enrichment (6-mer frequency, TF over GST control)"
same,binding signal,ELK1,"1.05 fold enrichment (6-mer frequency, TF over GST control)"
same,binding signal,GABPA,"1.16 fold enrichment (6-mer frequency, TF over GST control)"
same,binding signal,ERG,"1 fold enrichment (6-mer frequency, TF over GST control)"
same,binding signal,ELF1,"1.09 fold enrichment (6-mer frequency, TF over GST control)"
same,binding signal,SPI1,"1.33 fold enrichment (6-mer frequency, TF over GST control)"
same,binding signal,SPIB,"1.16 fold enrichment (6-mer frequency, TF over GST control)"
same,binding signal,ELK3,"1.11 fold enrichment (6-mer frequency, TF over GST control)"
same,binding signal,FEV,"1.07 fold enrichment (6-mer frequency, TF over GST control)"
same,binding signal,ETV5,"1.09 fold enrichment (6-mer frequency, TF over GST control)"
same,binding signal,HSF1,"1.12 fold enrichment (6-mer frequency, TF over GST control)"
same,binding signal,SPIC,"1.12 fold enrichment (6-mer frequency, TF over GST control)"
same,binding signal,ELF4,"1.18 fold enrichment (6-mer frequency, TF over GST control)"
same,binding signal,ELK4,"1.17 fold enrichment (6-mer frequency, TF over GST control)"
same,binding signal,ELF3,"1.14 fold enrichment (6-mer frequency, TF over GST control)"
same,binding signal,CRX,"1.32 fold enrichment (6-mer frequency, TF over GST control)"
same,binding signal,ETV1,"1.1 fold enrichment (6-mer frequency, TF over GST control)"
